Shown is part of a subset that was picked to be rich in hits.
Pf apPOL inh = Pf-apPOL DNA polymerase inhibition | inhibition, % at 10 µM | Recombinant Pf-apPOL, molecular beacon fluorescence, 1.5 h | AID 1794808 | actives 0.25% (n = 210,000)
mHTT-CaM PPI inh = disrupts binding of mutant huntingtin to calmodulin | AlphaScreen His-mHTT/GST-CaM binding, luminescence | inhibition, % at 15 µM | actives 3.6% (n = 190,000) | AID 1671202
Target sequence (P42858 whole entry, looked up, change not shown): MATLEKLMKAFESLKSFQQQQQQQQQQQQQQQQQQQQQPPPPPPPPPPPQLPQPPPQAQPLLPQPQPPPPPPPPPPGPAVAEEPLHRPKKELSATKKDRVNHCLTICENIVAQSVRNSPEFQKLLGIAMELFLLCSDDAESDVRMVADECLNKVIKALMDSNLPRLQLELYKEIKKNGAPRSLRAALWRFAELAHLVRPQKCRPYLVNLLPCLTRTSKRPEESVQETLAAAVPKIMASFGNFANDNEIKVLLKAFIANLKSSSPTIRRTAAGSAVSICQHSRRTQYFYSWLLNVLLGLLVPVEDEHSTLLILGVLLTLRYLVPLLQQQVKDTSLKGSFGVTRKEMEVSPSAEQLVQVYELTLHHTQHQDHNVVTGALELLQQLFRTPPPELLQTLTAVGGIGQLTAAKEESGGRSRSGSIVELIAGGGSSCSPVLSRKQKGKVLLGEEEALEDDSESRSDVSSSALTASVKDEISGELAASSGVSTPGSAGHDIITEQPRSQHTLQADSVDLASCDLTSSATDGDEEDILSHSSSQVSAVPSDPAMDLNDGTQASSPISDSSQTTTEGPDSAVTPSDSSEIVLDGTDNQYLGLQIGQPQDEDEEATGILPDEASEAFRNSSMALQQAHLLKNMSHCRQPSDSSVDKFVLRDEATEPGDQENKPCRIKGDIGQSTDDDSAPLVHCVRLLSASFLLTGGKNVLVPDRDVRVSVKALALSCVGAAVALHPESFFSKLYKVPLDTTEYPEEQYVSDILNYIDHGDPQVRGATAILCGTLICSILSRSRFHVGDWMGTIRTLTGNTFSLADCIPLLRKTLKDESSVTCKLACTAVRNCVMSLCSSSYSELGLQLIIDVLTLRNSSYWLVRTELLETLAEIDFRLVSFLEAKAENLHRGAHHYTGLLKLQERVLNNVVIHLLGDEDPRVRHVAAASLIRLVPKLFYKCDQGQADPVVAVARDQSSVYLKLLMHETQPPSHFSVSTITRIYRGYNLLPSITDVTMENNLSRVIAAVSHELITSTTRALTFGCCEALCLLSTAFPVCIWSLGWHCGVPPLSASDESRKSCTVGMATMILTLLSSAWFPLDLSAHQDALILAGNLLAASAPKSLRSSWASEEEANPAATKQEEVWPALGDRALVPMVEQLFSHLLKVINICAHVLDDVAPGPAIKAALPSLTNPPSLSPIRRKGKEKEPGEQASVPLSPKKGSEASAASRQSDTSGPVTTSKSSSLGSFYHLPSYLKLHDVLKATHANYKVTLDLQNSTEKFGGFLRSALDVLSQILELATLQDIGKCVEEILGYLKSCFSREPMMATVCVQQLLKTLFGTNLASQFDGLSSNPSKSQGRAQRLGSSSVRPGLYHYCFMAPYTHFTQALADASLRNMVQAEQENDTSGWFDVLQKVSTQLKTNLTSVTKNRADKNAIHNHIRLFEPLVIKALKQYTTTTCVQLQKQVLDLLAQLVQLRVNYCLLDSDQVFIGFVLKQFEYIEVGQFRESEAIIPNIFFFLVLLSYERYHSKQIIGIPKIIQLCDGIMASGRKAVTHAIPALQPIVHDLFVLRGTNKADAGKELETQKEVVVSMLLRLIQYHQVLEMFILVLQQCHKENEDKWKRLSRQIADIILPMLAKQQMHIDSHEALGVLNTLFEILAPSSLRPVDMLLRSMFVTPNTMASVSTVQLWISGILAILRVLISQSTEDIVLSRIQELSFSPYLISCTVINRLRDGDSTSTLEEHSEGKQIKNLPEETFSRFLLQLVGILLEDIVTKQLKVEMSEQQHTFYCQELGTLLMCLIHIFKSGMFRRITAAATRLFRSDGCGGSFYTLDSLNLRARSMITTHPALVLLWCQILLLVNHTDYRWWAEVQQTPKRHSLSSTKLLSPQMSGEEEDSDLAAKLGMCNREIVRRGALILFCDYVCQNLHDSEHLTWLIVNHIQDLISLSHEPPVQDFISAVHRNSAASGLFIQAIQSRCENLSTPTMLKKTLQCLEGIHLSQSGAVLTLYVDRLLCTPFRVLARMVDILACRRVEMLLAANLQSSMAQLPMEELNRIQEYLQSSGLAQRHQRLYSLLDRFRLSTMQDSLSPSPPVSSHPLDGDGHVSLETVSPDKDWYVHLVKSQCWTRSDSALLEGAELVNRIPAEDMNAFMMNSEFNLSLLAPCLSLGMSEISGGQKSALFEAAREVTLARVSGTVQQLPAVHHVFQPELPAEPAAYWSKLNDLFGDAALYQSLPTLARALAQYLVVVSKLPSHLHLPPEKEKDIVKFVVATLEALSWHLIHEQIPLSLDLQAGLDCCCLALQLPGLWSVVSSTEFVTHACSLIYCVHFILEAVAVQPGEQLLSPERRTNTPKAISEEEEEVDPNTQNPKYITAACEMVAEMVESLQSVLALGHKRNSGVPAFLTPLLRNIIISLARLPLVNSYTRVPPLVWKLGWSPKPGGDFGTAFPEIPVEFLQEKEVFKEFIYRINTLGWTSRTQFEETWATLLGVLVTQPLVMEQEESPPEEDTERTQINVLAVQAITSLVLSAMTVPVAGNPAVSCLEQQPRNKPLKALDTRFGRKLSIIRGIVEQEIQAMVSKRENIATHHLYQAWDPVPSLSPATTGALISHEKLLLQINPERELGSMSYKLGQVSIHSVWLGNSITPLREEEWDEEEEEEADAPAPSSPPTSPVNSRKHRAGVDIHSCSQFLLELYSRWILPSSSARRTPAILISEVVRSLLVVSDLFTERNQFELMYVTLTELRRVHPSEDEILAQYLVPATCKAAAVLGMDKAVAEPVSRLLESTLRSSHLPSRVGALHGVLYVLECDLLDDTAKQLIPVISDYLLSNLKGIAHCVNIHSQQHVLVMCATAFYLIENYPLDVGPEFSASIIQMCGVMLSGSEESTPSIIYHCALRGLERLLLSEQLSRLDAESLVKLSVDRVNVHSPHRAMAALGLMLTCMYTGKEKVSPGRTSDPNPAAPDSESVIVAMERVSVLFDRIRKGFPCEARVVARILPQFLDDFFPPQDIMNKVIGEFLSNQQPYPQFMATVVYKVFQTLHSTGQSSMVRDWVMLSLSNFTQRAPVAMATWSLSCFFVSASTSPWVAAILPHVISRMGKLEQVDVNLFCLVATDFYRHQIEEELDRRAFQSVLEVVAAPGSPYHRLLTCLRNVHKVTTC
Large screens that a line does not name were inactive. Rule as the data show it: active = inhibition above about 50%; inactive = the rest.

CC(C)c1ccc(CN2CCCN(C)CC2)cc1	none
O=S(=O)(c1ccc(-c2csc(=Nc3cccc(Cl)c3)n2CCO)cc1)N1CCCCC1	mHTT-CaM PPI inh 51
CC(C)C(=O)NCCC1CCN(C(=O)NC2CCCCC2)CC1	none
CC(C)n1cc2cc(C(=O)NCc3ccc(Cl)cc3)sc2c1	mHTT-CaM PPI inh 73
COCCNc1nc(SCC(=O)c2ccc(O)c(O)c2)nc2ccccc12	none
CCC(=O)NC(c1ccccc1OC)c1ccc2cccnc2c1O (stereo unspecified)	mHTT-CaM PPI inh 100
Cc1ccc(NC(=O)N2CC3CCCN3c3ccccc32)c(Cl)c1 (stereo unspecified)	mHTT-CaM PPI inh 76.5
O=C(CN1C(=O)C(c2ccccc2)=NC12CCCCC2)Nc1cccc(Cl)c1	mHTT-CaM PPI inh 89
COc1ccc(CCC(=O)N2CCc3c(c(-c4nc(-c5ccccc5)no4)nn3C)C2)cc1	none
CC1(C)C(C=C(Cl)Cl)C1C(=O)Nc1cccc(C(=O)O)c1 (stereo unspecified)	none
CC(C)C[C@@H]1COc2cccc(N3CCN(Cc4ccccc4F)CC3)c2S(=O)(=O)N1	none
Cn1ccc2c(N3CCCCCCC3)cc3c(c21)C1CCC3O1 (stereo unspecified)	mHTT-CaM PPI inh 71
c1cc2c(cc1CNc1ccc3cn[nH]c3c1)OCO2	mHTT-CaM PPI inh 63.7
Cc1nn(-c2nc3ccccc3s2)c2c1C(c1ccccc1)CC(=O)N2 (stereo unspecified)	none
COc1ccc(NC(=O)CN2C(=O)C3CCCN3C(=O)c3ccc(F)cc32)cc1 (stereo unspecified)	none
COc1ccc(NC(=O)CN(c2ccc(Cl)cc2)S(=O)(=O)c2ccccc2)cc1OC	mHTT-CaM PPI inh 76
c1ccc(Nc2nc(-c3cccnc3)cs2)nc1	none
CCOc1ccc(N2C(=O)CSC2c2cccc([N+](=O)[O-])c2)cc1 (stereo unspecified)	none
CCC1CCCCN1C/C=C/c1ccccc1[N+](=O)[O-] (stereo unspecified)	none
COc1ccccc1N1CCN(CCOc2ccc(Cl)cc2)CC1	none
O=[N+]([O-])c1cc(F)c(N2CCOCC2)cc1N1CCCCC1	none
Cc1ccc(C)n1-c1ccc(Cc2ccncc2)cc1	mHTT-CaM PPI inh 65
CCSc1ccccc1C(=O)Nc1ccccc1-c1nc2ccccc2[nH]1	mHTT-CaM PPI inh 61.4
COc1ccccc1N1CCN(C(=O)CC(c2ccccc2)c2ccccc2)CC1	mHTT-CaM PPI inh 76
O=C(NCCCN1CCCC1=O)C(=O)NCc1ccccc1Cl	none
O=C1S/C(=C\c2ccc3c(c2)OCO3)C(=O)N1Cc1ccccc1F	none
Cc1ccc2nc(NC(=O)c3cnccn3)sc2c1	none
CCCCc1[nH]nc2c1C(c1ccc(Br)s1)C(C#N)=C(N)O2 (stereo unspecified)	none (no result: Pf apPOL inh)
C[C@H]1C(c2cccc(Cl)c2)=NN(c2ccccc2)[C@@H]1CO	none
O=C(Nc1ccc(Cl)cc1Cl)c1nn2cc(Br)cnc2c1Br	none
CCOc1ccc(NC(=O)Cn2c(CC)nc3c(c2=O)CN(Cc2ccccc2)CC3)cc1	none
CC1=NN(C(=O)c2cccc([N+](=O)[O-])c2)C(O)(c2ccc(Br)cc2)C1 (stereo unspecified)	mHTT-CaM PPI inh 66
Brc1cccc(CN2CCC(N3CCCCC3)CC2)c1	none
COc1ccc(CNC(=O)C2CCCN(c3nccnc3Sc3ccccc3)C2)cc1 (stereo unspecified)	none
CC(C)N1C(=O)C(C)(C(=O)Nc2ccccc2F)Oc2cccnc21 (stereo unspecified)	none
COc1ccc(N2CCN(C(=O)c3cccs3)C(C)C2=O)c(OC)c1 (stereo unspecified)	none
O=C(c1cccc(F)c1)N1CCC(n2c(-c3ccco3)nc3cccnc32)C1 (stereo unspecified)	none
CSC1=C(C#N)C(c2ccccc2F)CC(=O)N1 (stereo unspecified)	none
c1ccc(C2Oc3ccccc3C3CC(c4cccs4)=NN32)cc1 (stereo unspecified)	none
CCN1CCN(C/C=C/c2ccccc2)CC1	none
Cc1ccc(-c2nc(C)c(C(=O)N3CCC(C(C)C(=O)NC(C)C)CC3)s2)cc1 (stereo unspecified)	none
Cc1sc(-c2ccn[nH]2)cc1NC(=O)c1cccc(N(C)C)c1	mHTT-CaM PPI inh 87
COc1ccc(-n2nc(C(=O)Nc3ccc(F)cc3)c3ccccc3c2=O)c(OC)c1	none
O=C(Nc1c2c(nn1-c1ccc([N+](=O)[O-])cc1)CSC2)c1ccco1	none
Nc1ccc(Nc2nc(-c3ccccc3)cs2)cc1	mHTT-CaM PPI inh 97
Cc1cc(C)cc(C(=O)Nc2ccc(N3CCN(c4ccccc4)C3=O)nc2)c1	none
COc1cccc(C(=O)N2CCc3c(c(C(=O)NCc4ccc(F)cc4)nn3C)C2)c1	mHTT-CaM PPI inh 86
Cc1cc(C)cc(-n2ccnc2SCC(=O)Nc2cccc(C(F)(F)F)c2)c1	mHTT-CaM PPI inh 52
Cc1ccc(S(=O)(=O)N2CCC(n3cnc4ccc(C)cc4c3=O)CC2)c(C)c1	none
Cc1nc2nc(SCC(=O)N3CCC(C)CC3)nn2c(C)c1Cc1ccc(Cl)cc1	mHTT-CaM PPI inh 52
O=S(=O)(Nc1nccs1)c1ccc(N=Cc2cc(Cl)cc(Cl)c2O)cc1	none
O=C(O)c1cc2ncc(Br)cn2n1	Pf apPOL inh 69
Cc1noc(C)c1CCC(=O)Nc1cccc(-c2ccc(N3CCCC3)nn2)c1	none
Cc1ccc2nc(NC(=O)CSc3ccc(NC(=O)C4CC4)nn3)sc2c1	none
CCN(CCCNC(=O)c1nn(-c2ccccc2OC)c(=O)c2ccccc12)c1cccc(C)c1	mHTT-CaM PPI inh 62
O=C(Nc1ccccc1[N+](=O)[O-])C(=O)N1CCN(Cc2ccc3c(c2)OCO3)CC1	none
COc1ccc(OC)c(NC(=O)CSc2ncnc3nc(C)ncc23)c1	none
O=C1NC2(CCN(Cc3c(F)cccc3Cl)CC2)N=C1c1cccc(F)c1	none
Cc1[nH]c2ccccc2c1C(=O)CN1CCCC1	mHTT-CaM PPI inh 59
Cn1nc(COCc2ccccc2)c2c1CCN(C(=O)Nc1ccc(F)cc1)C2	none
Cc1nc2c(C(=O)NC3CCCCC3)cnn2c(C)c1Cc1cccc(Br)c1	none
CCc1ccc(C2=C/C(=C/c3ccc(C)c(OC)c3)C(=O)O2)cc1	none
CC(=O)NCCc1csc(C2CCCN(C(=O)c3ccc(C)c(C)c3)C2)n1 (stereo unspecified)	none
NC(C(=O)O)c1ccc2ccccc2c1 (stereo unspecified)	none
O=C(c1ccccc1)N1CCN(Cc2cccc(Cl)c2)CC1	none
CCNC(=O)c1cncc(-c2ccc(F)cc2F)c1	none
Cc1ccc(N2CC(C(=O)NCc3ccccn3)CC2=O)cc1 (stereo unspecified)	mHTT-CaM PPI inh 100.1
O=[N+]([O-])c1c(Nc2ccccc2O)ncnc1Nc1ccccc1O	mHTT-CaM PPI inh 69.0
Cc1ccc(C(=O)N2CCN(c3ccc(F)cc3)C(=O)C2C)cc1 (stereo unspecified)	none
Cc1ccccc1-n1nc2c(c1NC(=O)/C=C/c1ccccc1)CSC2	mHTT-CaM PPI inh 81
COc1ccc(-c2ncc3ccccn23)cc1OC	none
CC1(C)C=Cc2cc(OCc3ccc([N+](=O)[O-])cc3)c(OCc3ccc([N+](=O)[O-])cc3)cc2O1	none (no result: mHTT-CaM PPI inh)
O=C1NN(c2cc(Cl)cc(Cl)c2)C(=O)/C1=C/c1cccn1-c1ccc([N+](=O)[O-])cc1	none
O=C1c2ccccc2-c2onc3ccc(N4CCOCC4)c1c23	none
COC(=O)c1cccc(NC(=O)N2CCC3(CC2)Nc2cc(F)ccc2-n2cccc23)c1	mHTT-CaM PPI inh 53
CCN(CC)CCN1C(=O)C(=O)C(=C(O)c2ccccc2)C1c1cccc([N+](=O)[O-])c1 (stereo unspecified)	none
COC(c1cccs1)c1c(C)[nH]c2ccccc12 (stereo unspecified)	mHTT-CaM PPI inh 60.0
Cc1cccc(C(=O)N2CCCC(COc3cccc(C(=O)N4CCCCC4)c3)C2)c1 (stereo unspecified)	none
O=C1NC(=O)N(c2ccccc2F)C(=O)/C1=C/c1cn(CC(=O)N2CCCC2)c2ccccc12	mHTT-CaM PPI inh 75.0

Screening data as filed in PubChem.
